These results are taken from PMC7862700, “An all-to-all approach to the identification of sequence-specific readers for epigenetic DNA modifications on cytosine”.

What all share (assay): DAPPL (digital affinity profiling via proximity ligation, sequencing); 10 mM Tris-HCl pH 7.5, 50 mM NaCl, 1 mM DTT, 4% glycerol, room temperature, 30 min; GST-TFs on glutathione beads, 16-mer random dsDNA library, 0.1% formaldehyde crosslink after washing; high values mean tight binding
In test [1] the target is T1, FEV (Homo sapiens, UniProt Q99581 1-238).
T1 sequence: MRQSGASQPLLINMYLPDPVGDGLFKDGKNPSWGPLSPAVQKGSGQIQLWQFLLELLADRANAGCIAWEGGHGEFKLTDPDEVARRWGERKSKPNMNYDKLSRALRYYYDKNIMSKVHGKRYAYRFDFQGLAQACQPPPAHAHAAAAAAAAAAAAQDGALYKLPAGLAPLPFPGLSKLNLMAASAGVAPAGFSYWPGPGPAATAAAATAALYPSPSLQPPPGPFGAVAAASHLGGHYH
The note with it: protein: recombinant; tags: N-terminal GST; dsDNA, one strand shown. The essentials:
(§1)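 Binding signal is each hexamer's read frequency for a factor divided by its frequency in the tag-only sample. The factors were GST-fused human transcription factors from yeast, captured on glutathione beads, DNA-barcoded and pooled with that sample. Pools were incubated with 200 nmole of a random double-stranded 16-mer DNA library in Tris/NaCl/DTT/glycerol buffer at room temperature for 30 min, then washed, crosslinked with 0.1% formaldehyde, proximity-ligated with BsaI/T4 ligase (1 h, 37 °C), PCR-amplified and sequenced on an Illumina NextSeq500.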

The target of test [2] is ETV5 (Homo sapiens, UniProt P41161 1-510). The note with it: protein: recombinant; tags: N-terminal GST; dsDNA, one strand shown. In short, it runs like this:
as §1

The target in test [3] is HSF1 (Homo sapiens, UniProt Q00613 1-529). The note with it: protein: recombinant; tags: N-terminal GST; chain copies: 3; dsDNA, one strand shown. The essentials: as §1
Test [4] has as its target T2, SPIC (Homo sapiens, UniProt Q8N5J4 1-248).
T2 sequence: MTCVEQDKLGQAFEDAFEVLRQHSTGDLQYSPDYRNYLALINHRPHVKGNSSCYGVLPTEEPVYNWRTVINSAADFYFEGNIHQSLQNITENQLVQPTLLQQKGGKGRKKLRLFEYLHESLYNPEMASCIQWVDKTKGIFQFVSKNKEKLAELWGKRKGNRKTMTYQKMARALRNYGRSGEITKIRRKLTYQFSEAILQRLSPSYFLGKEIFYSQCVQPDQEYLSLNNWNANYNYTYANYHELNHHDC
The note with it: protein: recombinant; tags: N-terminal GST; dsDNA, one strand shown. The essentials:
as §1

For test [5], the target named is ELF4 (Homo sapiens, UniProt Q99607 1-663). The note with it: protein: recombinant; tags: N-terminal GST; dsDNA, one strand shown. The essentials: as §1
For test [6], the target named is T3, ELK4 (Homo sapiens, UniProt P28324-2 1-405).
T3 sequence: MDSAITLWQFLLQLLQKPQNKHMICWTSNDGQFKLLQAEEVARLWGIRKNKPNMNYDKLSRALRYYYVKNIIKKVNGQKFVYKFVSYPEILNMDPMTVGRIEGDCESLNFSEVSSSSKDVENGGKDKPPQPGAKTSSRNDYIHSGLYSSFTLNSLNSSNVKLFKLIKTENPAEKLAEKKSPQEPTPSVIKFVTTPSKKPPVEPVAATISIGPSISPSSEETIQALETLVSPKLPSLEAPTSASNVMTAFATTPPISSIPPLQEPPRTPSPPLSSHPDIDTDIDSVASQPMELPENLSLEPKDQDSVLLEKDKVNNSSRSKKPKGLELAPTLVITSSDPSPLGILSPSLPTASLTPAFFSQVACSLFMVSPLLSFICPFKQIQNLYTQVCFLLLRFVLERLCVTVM
As to conditions: protein: recombinant; tags: N-terminal GST; dsDNA, one strand shown. The essentials:
as §1

For test [7], the target named is T4, ETV2 (Homo sapiens, UniProt O00321 1-342).
T4 sequence: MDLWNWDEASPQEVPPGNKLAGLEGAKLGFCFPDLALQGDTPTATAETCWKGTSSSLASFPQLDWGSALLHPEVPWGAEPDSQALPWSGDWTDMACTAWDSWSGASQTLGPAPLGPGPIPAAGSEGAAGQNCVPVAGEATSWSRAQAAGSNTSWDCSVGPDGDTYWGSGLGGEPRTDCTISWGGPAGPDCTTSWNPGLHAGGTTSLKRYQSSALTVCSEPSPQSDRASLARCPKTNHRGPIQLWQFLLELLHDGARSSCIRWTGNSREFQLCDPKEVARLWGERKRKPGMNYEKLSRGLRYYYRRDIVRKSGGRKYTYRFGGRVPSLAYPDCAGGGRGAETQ
The note with it: protein: recombinant; tags: N-terminal GST; dsDNA, one strand shown. The essentials:
as §1

Test [8] addresses T5, ELF3 (Homo sapiens, UniProt P78545 1-371).
T5 sequence: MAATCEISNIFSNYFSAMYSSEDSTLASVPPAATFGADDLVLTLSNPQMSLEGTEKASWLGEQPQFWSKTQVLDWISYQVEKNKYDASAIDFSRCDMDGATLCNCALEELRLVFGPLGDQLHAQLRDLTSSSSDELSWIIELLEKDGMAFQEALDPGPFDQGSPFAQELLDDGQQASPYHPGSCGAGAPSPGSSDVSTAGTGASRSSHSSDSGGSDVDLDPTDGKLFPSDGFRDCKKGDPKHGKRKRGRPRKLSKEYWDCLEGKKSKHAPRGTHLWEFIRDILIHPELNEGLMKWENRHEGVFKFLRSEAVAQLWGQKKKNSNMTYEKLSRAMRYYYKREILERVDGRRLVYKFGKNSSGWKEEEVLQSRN
The note with it: protein: recombinant; tags: N-terminal GST; dsDNA, one strand shown. In short, it runs like this:
as §1

For test [9], the target named is CRX (Homo sapiens, UniProt O43186 1-299). The note with it: protein: recombinant; tags: N-terminal GST; dsDNA, one strand shown. In short, it runs like this: as §1
The target in test [10] is ETV1 (Homo sapiens, UniProt P50549 1-477). As to conditions: protein: recombinant; tags: N-terminal GST; dsDNA, one strand shown. The essentials:
as §1

Test [11] deals with T6, ERF (Homo sapiens, UniProt P50548 1-548).
T6 sequence: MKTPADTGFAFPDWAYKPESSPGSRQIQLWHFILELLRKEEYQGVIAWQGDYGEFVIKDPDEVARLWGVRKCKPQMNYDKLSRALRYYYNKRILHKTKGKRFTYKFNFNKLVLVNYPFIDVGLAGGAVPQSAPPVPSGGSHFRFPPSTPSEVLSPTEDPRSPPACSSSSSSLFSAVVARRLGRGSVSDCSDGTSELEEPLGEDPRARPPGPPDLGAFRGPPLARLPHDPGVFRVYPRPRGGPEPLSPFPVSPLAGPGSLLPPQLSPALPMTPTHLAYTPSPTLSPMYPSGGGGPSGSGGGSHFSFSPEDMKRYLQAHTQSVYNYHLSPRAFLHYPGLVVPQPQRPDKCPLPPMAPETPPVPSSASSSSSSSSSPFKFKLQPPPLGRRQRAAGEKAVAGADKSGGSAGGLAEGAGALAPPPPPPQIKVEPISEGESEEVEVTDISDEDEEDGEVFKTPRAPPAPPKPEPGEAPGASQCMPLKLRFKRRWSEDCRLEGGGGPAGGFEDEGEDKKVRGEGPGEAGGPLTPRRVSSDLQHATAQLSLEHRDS
The note with it: protein: recombinant; tags: N-terminal GST; dsDNA, one strand shown. The essentials: as §1

The target in test [12] is T7, ETV3L (Homo sapiens, UniProt Q6ZN32 1-361).
T7 sequence: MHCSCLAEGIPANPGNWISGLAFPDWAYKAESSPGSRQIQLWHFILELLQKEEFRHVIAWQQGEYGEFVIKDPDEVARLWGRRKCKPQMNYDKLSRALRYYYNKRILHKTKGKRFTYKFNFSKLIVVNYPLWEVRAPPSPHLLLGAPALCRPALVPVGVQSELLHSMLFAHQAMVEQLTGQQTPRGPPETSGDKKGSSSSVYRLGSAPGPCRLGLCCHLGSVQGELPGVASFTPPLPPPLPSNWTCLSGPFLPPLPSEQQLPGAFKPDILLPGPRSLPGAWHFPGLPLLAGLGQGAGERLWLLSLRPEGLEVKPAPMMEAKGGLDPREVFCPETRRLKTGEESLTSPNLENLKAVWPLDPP
The note with it: protein: recombinant; tags: N-terminal GST; dsDNA, one strand shown. The essentials:
as §1

Test [13] addresses T8, ETS2 (Homo sapiens, UniProt P15036 1-469).
T8 sequence: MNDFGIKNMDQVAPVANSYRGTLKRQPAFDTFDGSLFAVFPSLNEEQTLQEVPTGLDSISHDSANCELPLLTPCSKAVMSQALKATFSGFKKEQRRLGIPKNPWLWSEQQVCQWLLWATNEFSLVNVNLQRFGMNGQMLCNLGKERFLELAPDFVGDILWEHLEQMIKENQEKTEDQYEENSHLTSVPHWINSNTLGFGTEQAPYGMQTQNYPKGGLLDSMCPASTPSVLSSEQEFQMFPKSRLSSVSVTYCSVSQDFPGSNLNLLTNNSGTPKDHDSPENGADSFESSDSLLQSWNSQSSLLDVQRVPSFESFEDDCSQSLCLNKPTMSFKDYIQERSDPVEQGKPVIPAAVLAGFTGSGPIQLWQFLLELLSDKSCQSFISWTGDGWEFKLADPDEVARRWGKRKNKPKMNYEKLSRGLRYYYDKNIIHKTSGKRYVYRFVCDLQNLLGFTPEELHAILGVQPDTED
As to conditions: protein: recombinant; tags: N-terminal GST; dsDNA, one strand shown. The essentials:
as §1

In test [14] the target is T9, SPDEF (Homo sapiens, UniProt O95238 1-335).
T9 sequence: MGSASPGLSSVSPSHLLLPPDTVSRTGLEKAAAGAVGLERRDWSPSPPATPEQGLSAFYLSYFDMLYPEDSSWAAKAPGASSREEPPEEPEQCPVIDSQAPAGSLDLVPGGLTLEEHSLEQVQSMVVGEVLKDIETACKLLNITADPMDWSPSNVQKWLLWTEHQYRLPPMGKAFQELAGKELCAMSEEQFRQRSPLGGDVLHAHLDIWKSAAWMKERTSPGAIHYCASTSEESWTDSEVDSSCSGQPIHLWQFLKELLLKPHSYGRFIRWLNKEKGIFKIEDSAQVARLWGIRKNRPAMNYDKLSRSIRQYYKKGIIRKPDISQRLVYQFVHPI
As to conditions: protein: recombinant; tags: N-terminal GST; dsDNA, one strand shown. In short, it runs like this: as §1

In test [15] the target is T10, ETV7 (Homo sapiens, UniProt Q9Y603 1-341).
T10 sequence: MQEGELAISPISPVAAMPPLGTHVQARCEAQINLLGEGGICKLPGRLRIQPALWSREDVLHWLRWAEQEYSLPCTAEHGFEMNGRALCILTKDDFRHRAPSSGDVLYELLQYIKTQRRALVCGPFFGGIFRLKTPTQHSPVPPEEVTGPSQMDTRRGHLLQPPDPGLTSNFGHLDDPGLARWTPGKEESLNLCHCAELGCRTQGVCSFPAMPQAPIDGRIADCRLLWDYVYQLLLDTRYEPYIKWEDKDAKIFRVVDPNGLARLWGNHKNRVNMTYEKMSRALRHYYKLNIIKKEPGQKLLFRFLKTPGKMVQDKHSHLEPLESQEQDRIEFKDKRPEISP
The note with it: protein: recombinant; tags: N-terminal GST; dsDNA, one strand shown. In short, it runs like this:
as §1

Test [16] deals with T11, ELF5 (Homo sapiens, UniProt Q9UKW6-2 1-255).
T11 sequence: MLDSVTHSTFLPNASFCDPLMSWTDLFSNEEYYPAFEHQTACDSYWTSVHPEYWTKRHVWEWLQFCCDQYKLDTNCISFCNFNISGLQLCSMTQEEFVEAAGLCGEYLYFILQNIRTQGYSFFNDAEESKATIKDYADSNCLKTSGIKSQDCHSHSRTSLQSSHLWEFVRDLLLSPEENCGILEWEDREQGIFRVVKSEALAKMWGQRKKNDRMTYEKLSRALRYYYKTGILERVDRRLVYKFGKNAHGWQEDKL
The note with it: protein: recombinant; tags: N-terminal GST; dsDNA, one strand shown. In short, it runs like this: as §1

Test [17] has as its target T12, ETV3 (Homo sapiens, UniProt P41162-2 1-143).
T12 sequence: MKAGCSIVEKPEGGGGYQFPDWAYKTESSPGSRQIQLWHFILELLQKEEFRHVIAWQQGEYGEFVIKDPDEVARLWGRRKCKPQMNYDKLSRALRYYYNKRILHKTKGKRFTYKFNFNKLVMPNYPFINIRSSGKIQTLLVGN
The note with it: protein: recombinant; tags: N-terminal GST; dsDNA, one strand shown. The essentials:
as §1

In test [18] the target is ETV6 (Homo sapiens, UniProt P41212 1-452). The note with it: protein: recombinant; tags: N-terminal GST; dsDNA, one strand shown. In short, it runs like this:
as §1

Chain of ETV6 (P41212 whole entry): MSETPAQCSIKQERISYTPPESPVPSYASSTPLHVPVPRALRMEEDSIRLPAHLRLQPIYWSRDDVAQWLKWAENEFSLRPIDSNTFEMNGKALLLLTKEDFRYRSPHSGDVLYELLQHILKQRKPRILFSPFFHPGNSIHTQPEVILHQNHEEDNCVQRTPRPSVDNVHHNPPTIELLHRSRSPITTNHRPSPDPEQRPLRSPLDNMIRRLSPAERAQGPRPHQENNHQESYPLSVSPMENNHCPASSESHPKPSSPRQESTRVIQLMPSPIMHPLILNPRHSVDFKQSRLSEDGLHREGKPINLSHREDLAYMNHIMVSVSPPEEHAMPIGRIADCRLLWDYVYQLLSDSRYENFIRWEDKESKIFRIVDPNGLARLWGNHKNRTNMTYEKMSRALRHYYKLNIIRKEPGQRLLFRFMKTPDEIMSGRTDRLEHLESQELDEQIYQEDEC
Chain of ETV5 (P41161 whole entry): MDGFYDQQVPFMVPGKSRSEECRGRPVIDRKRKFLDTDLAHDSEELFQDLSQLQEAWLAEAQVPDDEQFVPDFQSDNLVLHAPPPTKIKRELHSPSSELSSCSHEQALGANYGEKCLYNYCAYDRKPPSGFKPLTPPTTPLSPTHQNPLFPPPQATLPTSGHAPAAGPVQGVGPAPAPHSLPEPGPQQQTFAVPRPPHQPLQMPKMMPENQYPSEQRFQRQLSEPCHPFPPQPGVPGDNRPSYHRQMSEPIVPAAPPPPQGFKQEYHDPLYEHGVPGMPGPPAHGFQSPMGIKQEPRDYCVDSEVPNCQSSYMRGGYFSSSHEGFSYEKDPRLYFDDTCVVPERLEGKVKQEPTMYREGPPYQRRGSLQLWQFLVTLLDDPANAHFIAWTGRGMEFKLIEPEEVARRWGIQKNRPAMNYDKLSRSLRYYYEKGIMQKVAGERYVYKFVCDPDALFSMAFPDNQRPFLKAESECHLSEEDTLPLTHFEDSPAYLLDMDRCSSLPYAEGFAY
Chain of HSF1 (Q00613 whole entry): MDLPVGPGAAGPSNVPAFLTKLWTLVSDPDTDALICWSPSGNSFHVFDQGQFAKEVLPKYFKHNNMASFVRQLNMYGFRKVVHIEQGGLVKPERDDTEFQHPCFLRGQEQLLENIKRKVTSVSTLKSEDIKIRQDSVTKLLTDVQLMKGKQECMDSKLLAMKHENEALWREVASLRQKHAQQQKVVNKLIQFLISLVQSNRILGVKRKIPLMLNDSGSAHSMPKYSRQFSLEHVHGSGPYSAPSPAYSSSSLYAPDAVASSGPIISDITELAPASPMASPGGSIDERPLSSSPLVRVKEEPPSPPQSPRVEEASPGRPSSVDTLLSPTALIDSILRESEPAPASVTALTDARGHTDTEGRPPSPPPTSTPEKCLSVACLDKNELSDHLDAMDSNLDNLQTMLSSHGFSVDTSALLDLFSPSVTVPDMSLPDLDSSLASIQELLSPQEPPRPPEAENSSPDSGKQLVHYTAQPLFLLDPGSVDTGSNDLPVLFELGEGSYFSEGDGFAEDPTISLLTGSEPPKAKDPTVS
Chain of ELF4 (Q99607 whole entry): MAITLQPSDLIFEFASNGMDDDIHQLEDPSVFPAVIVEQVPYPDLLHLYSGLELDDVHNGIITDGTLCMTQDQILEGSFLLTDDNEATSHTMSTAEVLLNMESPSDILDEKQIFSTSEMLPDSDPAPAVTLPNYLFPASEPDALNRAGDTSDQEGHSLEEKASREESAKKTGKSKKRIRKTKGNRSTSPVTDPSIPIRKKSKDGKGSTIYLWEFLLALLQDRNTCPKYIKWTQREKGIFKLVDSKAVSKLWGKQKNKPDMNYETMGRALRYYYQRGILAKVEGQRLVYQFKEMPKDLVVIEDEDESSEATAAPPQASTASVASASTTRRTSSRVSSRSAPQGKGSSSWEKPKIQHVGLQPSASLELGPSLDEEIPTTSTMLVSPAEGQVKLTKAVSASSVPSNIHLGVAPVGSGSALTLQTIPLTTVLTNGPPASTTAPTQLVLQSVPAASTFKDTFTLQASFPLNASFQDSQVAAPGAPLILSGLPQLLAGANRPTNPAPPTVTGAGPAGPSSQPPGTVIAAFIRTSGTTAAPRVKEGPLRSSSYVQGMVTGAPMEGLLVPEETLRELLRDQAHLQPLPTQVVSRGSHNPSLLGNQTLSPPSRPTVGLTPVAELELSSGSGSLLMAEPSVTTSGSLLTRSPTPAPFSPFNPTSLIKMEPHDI
Chain of CRX (O43186 whole entry): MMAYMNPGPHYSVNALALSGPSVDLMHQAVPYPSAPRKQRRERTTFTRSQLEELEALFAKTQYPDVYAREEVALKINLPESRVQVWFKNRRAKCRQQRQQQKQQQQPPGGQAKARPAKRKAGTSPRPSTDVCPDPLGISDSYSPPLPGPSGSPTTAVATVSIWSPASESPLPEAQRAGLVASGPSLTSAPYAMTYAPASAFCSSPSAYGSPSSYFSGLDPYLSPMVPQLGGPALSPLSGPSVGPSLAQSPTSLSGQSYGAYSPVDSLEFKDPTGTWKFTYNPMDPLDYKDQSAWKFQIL
Chain of ETV1 (P50549 whole entry): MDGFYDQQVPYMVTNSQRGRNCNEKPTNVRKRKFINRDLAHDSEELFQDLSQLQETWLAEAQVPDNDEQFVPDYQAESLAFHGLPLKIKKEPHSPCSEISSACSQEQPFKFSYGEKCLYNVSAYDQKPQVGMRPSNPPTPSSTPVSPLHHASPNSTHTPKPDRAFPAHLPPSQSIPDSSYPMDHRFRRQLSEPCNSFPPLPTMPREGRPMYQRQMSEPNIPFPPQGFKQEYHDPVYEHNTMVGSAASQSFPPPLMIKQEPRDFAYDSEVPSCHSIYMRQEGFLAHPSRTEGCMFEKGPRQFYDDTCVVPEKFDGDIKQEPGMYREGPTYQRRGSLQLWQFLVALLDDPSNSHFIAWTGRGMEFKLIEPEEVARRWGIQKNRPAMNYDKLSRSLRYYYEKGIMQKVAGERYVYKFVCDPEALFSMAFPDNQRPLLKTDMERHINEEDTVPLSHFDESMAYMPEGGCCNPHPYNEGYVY

As to GCTTCC, the binding signal in test [1] was 4.3 fold enrichment (6-mer frequency, TF over GST control); in [2] it was 3.97 fold enrichment (6-mer frequency, TF over GST control); in test [3] it was 1.47 fold enrichment (6-mer frequency, TF over GST control); in test [4] it was 3.3 fold enrichment (6-mer frequency, TF over GST control); in [5] it was 3.18 fold enrichment (6-mer frequency, TF over GST control); in [6], 2.98 fold enrichment (6-mer frequency, TF over GST control). Moreover, the binding signal in test [7] was 3.44 fold enrichment (6-mer frequency, TF over GST control); in [8] it was 3.14 fold enrichment (6-mer frequency, TF over GST control); in [9], 1.19 fold enrichment (6-mer frequency, TF over GST control); in test [10] it was 3.62 fold enrichment (6-mer frequency, TF over GST control); in [11], 3.06 fold enrichment (6-mer frequency, TF over GST control); in test [12], 3.36 fold enrichment (6-mer frequency, TF over GST control). Besides, the binding signal is 3.56 fold enrichment (6-mer frequency, TF over GST control) in test [13]; 3.67 fold enrichment (6-mer frequency, TF over GST control) in test [14]; 3.14 fold enrichment (6-mer frequency, TF over GST control) in [15]; 4.78 fold enrichment (6-mer frequency, TF over GST control) in [16]; 3.8 fold enrichment (6-mer frequency, TF over GST control) in test [17]; 4.28 fold enrichment (6-mer frequency, TF over GST control) in [18].
